From PubChem BioAssay (NCI) come the findings set out here.

This is part of a sample that, as a whole, favours compounds with a hit. Of some 83,000 tested, about 20% had one in any assay.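 Step 1: grow cells in 96-well plates. Step 2: add test compound at a single concentration. Step 3: incubate 48 h. Step 4: record percent growth.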 A number with no mark means an inactive call. Activity calls are given as the source filed them. The calls were made as follows: active = growth percent below 10; inactive = the rest.

For the assay, the system named is HL-60(TB) leukemia. The experiment in a line: NCI-60 one-dose screen, 48 h (100 = growth as untreated, 0 = no growth, -100 = all killed). To be noted: 10 µM unless noted.
With `CNC(=O)c1[nH]cc(-c2ccccc2)c1-c1cc(OC)c2c(c1OC)OCO2`, the growth is 93.3%.
With `COc1cc2c3c(c4c5ccccc5[nH]c4c2c(OC)c1OC)C(=O)N(O)C3=O`, the growth was 51.7%.
The figure for `O=C(O)CCCCNC(=O)c1ccccc1` is 101%.
`COc1cccc2c1C(=O)c1c(O)c3c(c(O)c1C2=O)C[C@@](O)(C(=O)COC(=O)c1cccnc1)C[C@@H]3OC1CC(N)C(O)C(C)O1` (stereo not given in full): the growth is -27% (active).
Consider `COc1ccccc1Cn1cc2c(c1)-c1oncc1CC2`, for which the growth was 1.41% (active).
With `N#Cc1c(-c2ccc(F)cc2)nc(N/N=C/c2cccc(O)c2)nc1N1CCOCC1`, the growth was 47.2%.
Then `COC(=O)/C(Br)=C/c1c[nH]c2ccc(Br)cc12`, with 67.9%; and `NC(N)=Nc1cc2ccccc2c2ccccc12`, with 46.4%.
Turning to `C=C(C)[C@@H]1CC=C2c3sc(-c4ccc(C)cc4)nc3C[C@@H](C)[C@]2(C)C1`, the growth was 102%.
In the case of `CCOC(=O)C1=CSC2=NC3=C(CCC/C3=C\c3cc(OC)c(OC)c(OC)c3)C(c3cc(OC)c(OC)c(OC)c3)N12` (stereo not given), the growth is 51.5%.
Regarding `N=C(N)c1ccc(-c2ccc(-c3ccc(Cl)cc3Cl)s2)nc1`, the growth is -35.7% (active).
Then `CCOC(=O)c1c(C)oc2ncnc(Nc3ccc(NC(=O)Nc4cccc(Cl)c4)cc3)c12`, with 88.4%; and `Cc1nc2cc(Nc3nc(Nc4ccc(F)cc4)nc(-c4ccc(Cl)cc4)n3)ccc2n1Cc1ccccc1`, with -29.6% (active); and `NS(=O)(=O)c1ccc(-n2nc(-c3ccc(Cl)cc3)c3ccccc3c2=O)cc1`, with 95.2%.
On to `Cc1ccc(-c2csc(NC(=O)N3CCN(c4cc5c(cc4F)c(=O)c(C(=O)O)cn5C4CC4)CC3)n2)cc1`, for which the growth was -15.5% (active).
The figure for `Cc1cc(NCc2cc(Nc3ccnc4cc(Cl)ccc34)ccc2F)nc(N2CCCC2)n1` is -59.5% (active); for `COc1ccc2nc3cc(Cl)ccc3c(Nc3ccc(O)c(CN4CCCC4)c3)c2c1` it is -51% (active); for `O=c1oc2ccccc2c(Cl)c1Cl` it is 41.4%.
With `CCN1C(=O)/C(=C/C=C/N(C)c2ccccc2)SC1=S`, the growth is 78.2%.
With `CN1CCN(c2ccc(/C=C/C(=O)c3ccc(O)cc3)cc2)CC1`, the growth was 115%.
`Cc1cc(N(CCCNc2ccnc3cc(Cl)ccc23)Cc2ccccn2)nc(N2CCCC2)n1`: the growth is 65.8%.
Then `C[C@@H]1O[C@@H](O[C@@H]2C[C@H](c3ccc4c(c3O)C(=O)C3=C(C4=O)[C@@]4(O)C(=O)C[C@](C)(O)C[C@@]4(O)C=C3)O[C@H](C)[C@H]2O)C[C@H](O)[C@@H]1O`, with 99.5%.
Take `CCCCCCN1C(=O)/C(=c2\sc3n(c2=O)C2C(NN=3)N(CC)C(=O)N2CC)c2ccccc21` (stereo not given): the growth is 42.2%.
Regarding `CCN(CC)CCCC(C)Nc1cnc(C(=O)Nc2ccc(Cl)c3cccnc23)cn1` (stereo not given), the growth was -63.3% (active).
Then `COc1ccc(C(Cn2ccnc2)Sc2ccc(Cl)c(Cl)c2)cc1` (stereo not given), with 70.7%.
Then `COc1ccc(-c2cc(-c3c(C)oc4cc5occc5c(OC)c4c3=O)nc(N)c2C#N)cc1OC`, with 57.9%; and `COc1ccc(-c2cc(-c3cccnc3)nc3sc4c(Cl)nnnc4c23)cc1OC`, with 85.4%; and `CCN(CC)CCOc1nc2ccc(OC)cc2c2c1-c1ccc(OC)cc1C2=O`, with 19.2%.
Take `CC1=C(C)C(=O)OC([C@](C)(O)[C@]2(O)CC[C@@]3(O)[C@@H]4C[C@H]5O[C@]56CC=CC(=O)[C@]6(C)[C@H]4CC[C@]23COC(=O)c2ccc(C)o2)C1` (stereo not given in full): the growth was -22.6% (active).
The figure for `C[C@]1(CO)C[C@@H](O)C[C@]2(C)[C@@H]1CC[C@@]13C[C@@H]4[C@@H](C[C@H]12)[C@]4(C)C3` is 103%; for `OC1CCCc2ccccc21` (stereo not given) it is 98.4%.
Then `CCn1cc(CNc2ccc(C(=O)Nc3cc4cc(OC)c(OC)cc4c(C)n3)cc2)cn1`, with 32.8%; and `CC(C)C(C(=O)CCN(C)C)c1ccc(Cl)cc1` (stereo not given), with 81.4%; and `COc1cccc(N2CCN(c3ncnc4cc[nH]c34)CC2)c1`, with 71.3%.
Then `COc1ccccc1Nc1nnc(COc2ccc(CNC(=O)CCCC/C=C/C(C)C)cc2OC)o1`, with 81.1%; and `Cc1nc2sccn2c1-c1csc(Nc2ccccc2Cl)n1`, with 19.2%; and `COc1nc2c(c(=O)n1C)CN(Cc1ccccc1)C=N2`, with 92.9%.
Take `O=C1/C(=C/c2ccc([N+](=O)[O-])s2)Oc2cc(Cl)ccc21`: the growth is -11.7% (active).
`Cc1c(-c2ccc(C3CCCCC3)cc2)nc2ccc(F)cc2c1C(=O)O`: the growth is 24.8%.
`CC(C)OC(=O)c1ccc2n1CCCc1cnc(Nc3ccccc3)nc1-2`: the growth was 79.1%.
